Experimental data published in the supplement of paper PMC6897291.

Columns and labels:
RIVA [1] = experiment: growth inhibition by drug alone (1 - RLU/untreated control) (fraction); higher = stronger inhibition; conditions: 177Lu-lilotomab satetraxetan 0 ug/ml
Procedure, shortened: (§1)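 Compound doses on the pre-printed Selleck Cambridge Cancer Compound library plates were 10/100 nM for RIVA cells and 10/1,000 nM for U-2932 cells, seeded at 3,000 cells/well. Before seeding, cells were washed after 18 h with or without a radiolabelled anti-CD37 antibody conjugate (~600 MBq/mg; 0.5 µg/ml RIVA, 1 µg/ml U-2932). Growth inhibition was derived from RealTime-Glo luminescence relative to untreated no-drug control wells. Readings were taken daily starting on day 3, each after 1 h at 37°C, and each well's RLU was divided by the mean of 48 such wells per plate and subtracted from 1.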

U-2932 = experiment: growth inhibition by drug plus 177Lu-lilotomab satetraxetan (1 - RLU/untreated control) (fraction); higher = stronger inhibition; conditions: 177Lu-lilotomab satetraxetan 1 ug/ml
Procedure, shortened: as §1

RIVA [2] = experiment: as above; conditions: 177Lu-lilotomab satetraxetan 0.5 ug/ml
Procedure, shortened: as §1

Row | Structure (SMILES) | growth inhibition by drug alone (RIVA [1]; 10 nM, time (day): 3) | growth inhibition by drug alone (RIVA [1]; 10 nM, time (day): 4) | growth inhibition by drug alone (RIVA [1]; 10 nM, time (day): 5) | growth inhibition by drug alone (RIVA [1]; 10 nM, time (day): 6) | growth inhibition by drug alone (RIVA [1]; 100 nM, time (day): 3) | growth inhibition by drug alone (RIVA [1]; 100 nM, time (day): 4) | growth inhibition by drug alone (RIVA [1]; 100 nM, time (day): 5) | growth inhibition by drug alone (RIVA [1]; 100 nM, time (day): 6) | growth inhibition by drug plus 177Lu-lilotomab satetraxetan (U-2932; 10 nM, time (day): 3) | growth inhibition by drug plus 177Lu-lilotomab satetraxetan (U-2932; 10 nM, time (day): 4) | growth inhibition by drug plus 177Lu-lilotomab satetraxetan (U-2932; 10 nM, time (day): 5) | growth inhibition by drug plus 177Lu-lilotomab satetraxetan (U-2932; 10 nM, time (day): 6) | growth inhibition by drug plus 177Lu-lilotomab satetraxetan (U-2932; 1000 nM, time (day): 3) | growth inhibition by drug plus 177Lu-lilotomab satetraxetan (U-2932; 1000 nM, time (day): 4) | growth inhibition by drug plus 177Lu-lilotomab satetraxetan (U-2932; 1000 nM, time (day): 5) | growth inhibition by drug plus 177Lu-lilotomab satetraxetan (U-2932; 1000 nM, time (day): 6) | growth inhibition by drug plus 177Lu-lilotomab satetraxetan (RIVA [2]; 10 nM, time (day): 3) | growth inhibition by drug plus 177Lu-lilotomab satetraxetan (RIVA [2]; 10 nM, time (day): 4) | growth inhibition by drug plus 177Lu-lilotomab satetraxetan (RIVA [2]; 10 nM, time (day): 5) | growth inhibition by drug plus 177Lu-lilotomab satetraxetan (RIVA [2]; 10 nM, time (day): 6) | growth inhibition by drug plus 177Lu-lilotomab satetraxetan (RIVA [2]; 100 nM, time (day): 3) | growth inhibition by drug plus 177Lu-lilotomab satetraxetan (RIVA [2]; 100 nM, time (day): 4) | growth inhibition by drug plus 177Lu-lilotomab satetraxetan (RIVA [2]; 100 nM, time (day): 5) | growth inhibition by drug plus 177Lu-lilotomab satetraxetan (RIVA [2]; 100 nM, time (day): 6)
1 | N#CCNC(=O)c1ccc(-c2ccnc(Nc3ccc(N4CCOCC4)cc3)n2)cc1 | -0.164 | -0.233 | -0.267 | -0.364 | -0.378 | -0.377 | -0.416 | -0.56 | -0.0778 | -0.021 | 0.0189 | 0.13 | 0.143 | 0.174 | 0.206 | 0.384 | 0.481 | 0.53 | 0.555 | 0.562 | 0.347 | 0.434 | 0.447 | 0.446
2 | COc1nc(C)cnc1NS(=O)(=O)c1cccnc1-c1ccc(-c2nnco2)cc1 [Zibotentan (ZD4054)] | 0.00676 | -0.0294 | -0.0678 | -0.248 | -0.0338 | -0.0394 | -0.0583 | -0.115 | -0.0217 | 0.0145 | 0.00284 | 0.0711 | -0.0714 | 0.0154 | -0.0042 | -0.0452 | 0.387 | 0.514 | 0.537 | 0.542 | 0.388 | 0.485 | 0.494 | 0.461
3 | Cc1cccc(-c2nn3c(c2-c2ccnc4ccc(C(N)=O)cc24)CCC3)n1 | -0.233 | -0.26 | -0.269 | -0.342 | -0.0721 | -0.126 | -0.16 | -0.229 | -0.116 | -0.0664 | -0.0409 | 0.0836 | 0.0167 | 0.0206 | -0.00167 | 0.117 | 0.371 | 0.487 | 0.502 | 0.523 | 0.372 | 0.444 | 0.459 | 0.437
4 | CS(=O)(=O)N1CCc2c(-c3cnc(N)nc3)nc(N3CCOCC3)nc21 | 0.14 | 0.0286 | -0.0356 | -0.278 | 0.291 | 0.165 | 0.108 | 0.0361 | 0.0821 | 0.0867 | 0.0957 | 0.135 | 0.216 | 0.214 | 0.223 | 0.326 | 0.395 | 0.499 | 0.537 | 0.543 | 0.451 | 0.434 | 0.439 | 0.428
